# From the supplement of paper PMC6555819
# How the values were obtained:
# Assay in all cases: PBM binding z-score (relative to random genomic background probes); higher = stronger binding; sequences stand for … in GC…GCGATTGACAGCGTAGAATGAAGG
# [1] = tested on: FXR:RXRa (NR concentration 270 nM, RXRa partner concentration 90 nM)
# Summary of the method: (§1)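 Custom Agilent 4×180K protein-binding microarrays carried double-stranded probes, each with a 34-nt variable region. These regions held direct-repeat seeds, single-nucleotide variants, half-site ablations and random human genomic background sequences. Ligand-free nuclear receptor dimers were incubated on the arrays for 1 h, antibodies against each partner (one per run) detected binding, and scanned fluorescence was regression-normalized. Binding z-scores take the random background probes as reference.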
# [2] = tested on: LXRa:RXRa (NR concentration 270 nM, RXRa partner concentration 90 nM)
# Summary of the method: as §1
# [3] = tested on: LXRa homodimer (NR concentration 270 nM)
# Summary of the method: as §1
# [4] = tested on: LXRb:RXRa (NR concentration 270 nM, RXRa partner concentration 90 nM)
# Summary of the method: as §1
# [5] = tested on: LXRb homodimer (NR concentration 270 nM)
# Summary of the method: as §1
# [6] = tested on: PPARa:RXRa (NR concentration 270 nM, RXRa partner concentration 90 nM)
# Summary of the method: as §1
# [7] = tested on: PPARg:RXRa (NR concentration 180 nM, RXRa partner concentration 90 nM)
# Summary of the method: as §1
# [8] = tested on: PPARg:RXRa 270nM:90nM, anti-RXR (NR concentration 270 nM, RXRa partner concentration 90 nM)
# Summary of the method: as §1
# [9] = tested on: PPARg:RXRa 30nM:10nM, anti-RXR (NR concentration 30 nM, RXRa partner concentration 10 nM)
# Summary of the method: as §1
# [10] = tested on: PPARg:RXRa 90nM:30nM, anti-RXR (NR concentration 90 nM, RXRa partner concentration 30 nM)
# Summary of the method: as §1
# [11] = tested on: PPARg:RXRa DBDmut IVT, anti-RXR (DBD mutation: RXRa K156A/R161A, NR concentration 270 nM, RXRa partner concentration 90 nM)
# Summary of the method: as §1
# [12] = tested on: PPARg:RXRa IVT, anti-PPARg (NR concentration 270 nM, RXRa partner concentration 90 nM)
# Summary of the method: as §1
# [13] = tested on: PPARg DBDmut:RXRa IVT, anti-PPARg (DBD mutation: PPARg1 K132A/R137A, NR concentration 270 nM, RXRa partner concentration 90 nM)
# Summary of the method: as §1
# [14] = tested on: PPARg DBDmut IVT, anti-PPARg (DBD mutation: PPARg1 K132A/R137A, NR concentration 270 nM)
# Summary of the method: as §1
# [15] = tested on: PPARg homodimer (NR concentration 180 nM)
# Summary of the method: as §1
# [16] = tested on: PXR:RXRa (NR concentration 270 nM, RXRa partner concentration 90 nM)
# Summary of the method: as §1
# [17] = tested on: PXR homodimer (NR concentration 270 nM)
# Summary of the method: as §1
# [18] = tested on: RARa:RXR (NR concentration 270 nM, RXRa partner concentration 90 nM)
# Summary of the method: as §1
# [19] = tested on: RARa homodimer (NR concentration 270 nM)
# Summary of the method: as §1
# [20] = tested on: RARb:RXRa (NR concentration 270 nM, RXRa partner concentration 90 nM)
# Summary of the method: as §1
Sequence,PBM binding z-score [1],PBM binding z-score [2],PBM binding z-score [3],PBM binding z-score [4],PBM binding z-score [5],PBM binding z-score [6],PBM binding z-score [7],PBM binding z-score [8],PBM binding z-score [9],PBM binding z-score [10],PBM binding z-score [11],PBM binding z-score [12],PBM binding z-score [13],PBM binding z-score [14],PBM binding z-score [15],PBM binding z-score [16],PBM binding z-score [17],PBM binding z-score [18],PBM binding z-score [19],PBM binding z-score [20]
TCTTGTAGATCAAGAGGAGGTTAAGAAAGATCGA,0.338,0.95,-0.0702,0.725,-0.517,1.22,-0.0325,1.24,2.38,1.6,1.29,0.615,0.0065,0.335,0.153,0.769,-0.0434,1.09,0.139,0.364
AATACAGGGTCACTAGGCCAGAGTTGGTACGAAT,6.05,4.87,0.807,3.75,0.616,5.99,8.38,6.63,3.71,5.85,4.05,5.77,1.25,0.486,2.23,3.38,0.712,4.44,0.618,4.29
CCTACTGGGCCACGAAAGGTCACTGATTCAGTGA,2.97,4.41,2.54,3.75,-0.0263,4.32,5.13,4.98,2.2,4.02,5.42,6.08,0.0808,0.166,1.93,4.63,0.0856,4.94,0.447,4.07
TCTGCTAGGTCAGTTGGTCAGCTAACGAGCTGCC,0.844,0.445,-0.44,0.299,0.673,1.29,0.575,1.83,1.27,1.66,2.77,3.08,-0.303,0.752,0.0124,0.0781,-0.754,0.864,-0.941,3.35
AGAACGAGGGGACGCTGAGTTGATAGCAGAGTAG,-0.308,-0.353,-0.679,-0.522,-0.449,-0.232,0.607,0.0813,-0.0641,-0.258,1.17,0.723,0.599,0.498,-0.427,-0.245,0.132,-0.589,-0.633,0.334
TAGCCTAGGTCATGGGCCAGGATACCACGCGAAC,4.32,3.44,0.422,2.16,-0.43,4.16,3.93,3.93,1.12,2.85,1.37,3.45,0.121,0.0645,0.888,1.54,-0.528,2.52,-0.123,3.8
AGAATGAGGTTAACATCAGGGAAACAGAATACAT,2.93,2.97,-0.211,2.21,-0.23,4.3,3.36,3.34,1.39,2.46,3.52,3.79,1.84,1.16,1.12,1.43,0.184,2.81,0.181,2.32
TAGCCTAGGTCATGGGCCACTATACCACGCGAAC,4.16,3.63,0.886,2.81,0.0878,4.15,4.04,4.19,1.48,3.31,2.09,3.43,0.102,-0.16,1.27,1.72,-0.144,2.66,-0.0929,3.8
CAAACTAGGTCACCGGTAGGTCAAAGTCCGCATG,5.71,4.92,3.87,4.52,0.66,5.98,9.32,7.44,5.74,7.12,8.32,9.19,3.98,4.14,4.51,4.51,0.526,5.43,1.6,4.95
CCTCGGAGGATAGAAGGTCAGAGCTGTCCGCTTT,1,1.57,0.218,1.21,-0.745,1.83,-0.0434,1.26,-0.528,0.571,0.306,0.12,-1.89,-1.62,1.56,1.38,-0.0463,1.82,0.234,2.29
AGAACGAGGTTATTAAGATCAGGGAATTGCGGTC,1.44,1.34,-0.0763,1.09,-0.115,2.15,1.26,1.68,0.389,0.958,2.38,2.16,0.246,0.0385,0.237,1.04,0.955,1.08,-0.125,1.32
ATCTCTAGGAAAAAGTTCAGTGAATCCCGAGGAT,0.0166,0.275,0.466,0.0384,0.735,0.653,1.18,3.25,1.41,2.47,-0.718,-0.0888,0.814,0.266,0.423,0.837,0.888,0.235,1,1.78
CCTCCTGGGCCAAGGTCATTGATCAGTCAAAGCA,2.96,2.89,1.06,2.86,-0.68,3.57,1.39,2.83,0.457,1.75,-0.293,1.48,-1.33,-1.61,1.55,3.38,0.83,3.49,-0.129,3.47
CTCGAAAGGTTGTGCTCAGGTGAGTATACCAAAC,0.895,0.617,-0.192,0.714,-0.313,1.04,-0.0653,0.312,-0.567,0.171,-0.27,-0.00807,-0.154,-0.108,0.203,0.645,-0.0824,1.38,0.121,1.2
CAAACTAGGTCAAGGTCAAAGCCGGTTTGTGCCA,6.25,5.33,3.23,4.36,1.05,6.15,9.26,8.02,6.18,7.95,8.75,8.89,2.59,0.00542,2.93,4.89,1.4,4.84,0.855,5.2
TCATATAGGTAAACAGGTGAAATTCCGTAAGTTA,1.25,1,0.35,1.2,-0.0512,2.32,2.75,3.22,4.19,3.8,4.59,4.41,1.27,1.49,1.3,1.03,0.625,1.67,2.19,0.689
CAAACTAGGTCACAGAGGTCAGAGTCCGTGCGTA,6.35,5.23,4.71,4.72,0.859,6.11,9.99,7.88,6.14,7.84,8.64,9.29,2.49,1.4,4.05,5.59,7.79,5.97,1.84,5.11
GGAACGAGGGCATTCGAGTTGATAGCCTGGCGAT,0.904,1.66,-0.751,0.0314,-0.65,1.42,0.665,0.992,-0.34,0.776,3.64,2.1,-0.256,-0.793,-0.188,4.04,1.57,1.58,-0.598,1.82
ATTTCTAGGTAAAGATAGTTCAGTGAATGCAAAT,0.355,4.21,0.857,1.02,0.567,1.39,1.3,1.27,0.883,1.07,4.34,3.44,1.56,1.86,1.56,1.08,1.16,0.625,1.49,0.8
CGAACTAGGCCAAGGACAGTGAATCTCCGCACGC,-0.241,-0.713,-0.191,-0.883,-0.975,1.04,1.69,1.53,-0.0892,0.672,6.24,4.83,0.31,-0.452,-0.431,-0.557,-0.632,-0.45,-0.416,0.81
ATCTTTAGGTAAGACTCAGTTCAGTGAAGAACGC,0.459,0.502,0.392,0.259,0.931,0.478,0.122,0.267,0.146,0.0526,0.866,0.683,1.19,0.877,0.751,1.35,1.56,0.837,1.14,0.585
CGTACTGGGCCAAAGGTCATTGATTCCAATGCTC,4.8,5.21,4.25,5.04,0.838,6.66,12.7,10.7,10.2,12.9,5.43,7,0.296,-0.116,4.18,5.73,2.15,6.41,1.62,4.54
TCTCGGAGGACTCGAAGGTCAGAGCTTTCCAGAG,0.838,0.984,-0.429,0.814,-1.14,1.46,-0.316,1.24,2,1.38,1.45,0.0197,-0.446,-1.86,0.353,1.04,-0.316,1.48,-1.07,2.17
TCTATTAGTTGAAGGGCGACCGACGAGTCCGTTT,0.994,1.03,0.292,0.778,0.384,0.661,-0.000303,2.13,3.99,2.9,2.51,0.299,0.865,1.2,0.852,0.655,0.886,0.0781,0.844,0.714
CGTCCAAGGTCAATGCTACGTCAGTGAAAGCATT,6.6,4.58,0.394,3.37,0.412,4.89,3.32,4.18,1.44,3.3,3.21,3.16,1.41,-0.403,2.71,3.7,0.586,3.85,0.867,4.96
CCTACTGGGCCAAGGTCACTGATCAGTCAAAGCA,3.03,2.64,0.281,2.79,-0.518,4.1,4.17,4.62,2.22,3.93,4.22,4.98,-0.183,-0.598,2.26,3.02,0.241,3.49,0.0362,3.73
GCGACTGGGGCAAAGCAGTTTACCATAAGGTTGG,-0.303,-0.296,-0.507,-0.071,-1.21,0.822,1.17,1.31,-0.433,0.756,4.75,3.5,0.0777,-0.489,0.131,0.655,-0.386,-0.18,-0.418,0.776
CGAACCAGGTCAGAACAGGACAGTGAAGGATGAT,2.83,1.68,0.0841,0.939,-0.216,2.43,2.14,1.88,0.485,1.32,3.56,3.58,0.325,-0.243,1.16,1.66,-0.119,1.4,0.21,3.05
